In ChEMBL document CHEMBL3988442, “University of Dundee, Small-Polar-MMV Screening Library” (2021) one finds Percent Effect data, which are given here for eleven molecules.

Holding throughout (set-up): scale not given: direction of the effect not stated beside the values
For experiment [1], the target named is Protein translocase subunit SecA (Escherichia coli (strain K12)) (UniProt P10408). Kind of experiment: Assay to Identify E. coli SecA ATPase Inhibitors. Format: functional. The following applies: 30 µM.
Experiment [2] has as its target T1, Ubiquitin-activating enzyme e1, putative (Leishmania donovani (strain BPK282A1)) (UniProt E9BSI1).
T1 sequence (whole entry): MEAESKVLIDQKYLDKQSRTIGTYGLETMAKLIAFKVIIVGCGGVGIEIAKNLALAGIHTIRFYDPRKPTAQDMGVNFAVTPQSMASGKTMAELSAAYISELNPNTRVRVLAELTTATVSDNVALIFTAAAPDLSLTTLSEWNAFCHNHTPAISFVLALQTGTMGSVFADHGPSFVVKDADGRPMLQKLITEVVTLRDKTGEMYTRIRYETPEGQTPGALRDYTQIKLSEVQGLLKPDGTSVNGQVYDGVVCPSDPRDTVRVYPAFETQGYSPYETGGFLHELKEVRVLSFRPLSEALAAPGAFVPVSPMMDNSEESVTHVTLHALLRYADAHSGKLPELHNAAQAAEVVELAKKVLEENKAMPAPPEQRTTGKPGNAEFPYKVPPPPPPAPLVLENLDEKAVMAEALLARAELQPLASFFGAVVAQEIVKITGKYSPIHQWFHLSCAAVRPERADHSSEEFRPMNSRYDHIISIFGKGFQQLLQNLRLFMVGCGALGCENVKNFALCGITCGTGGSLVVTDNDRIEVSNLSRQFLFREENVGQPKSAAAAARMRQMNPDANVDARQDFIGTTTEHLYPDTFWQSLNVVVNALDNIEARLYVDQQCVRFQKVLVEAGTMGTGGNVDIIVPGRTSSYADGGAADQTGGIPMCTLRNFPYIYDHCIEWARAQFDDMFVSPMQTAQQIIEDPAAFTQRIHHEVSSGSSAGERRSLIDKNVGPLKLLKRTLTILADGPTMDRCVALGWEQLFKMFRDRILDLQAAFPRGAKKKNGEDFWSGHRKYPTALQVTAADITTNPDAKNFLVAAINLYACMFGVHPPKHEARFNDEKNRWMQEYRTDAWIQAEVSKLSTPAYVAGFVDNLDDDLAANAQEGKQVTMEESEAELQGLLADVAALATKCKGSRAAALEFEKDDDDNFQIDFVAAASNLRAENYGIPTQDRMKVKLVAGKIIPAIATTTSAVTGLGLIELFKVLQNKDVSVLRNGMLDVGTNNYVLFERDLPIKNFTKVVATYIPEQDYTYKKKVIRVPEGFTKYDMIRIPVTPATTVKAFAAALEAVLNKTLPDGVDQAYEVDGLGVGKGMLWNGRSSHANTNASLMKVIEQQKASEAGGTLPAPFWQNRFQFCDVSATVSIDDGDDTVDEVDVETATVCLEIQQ
As to the kind of experiment: Leishmania donovani Ubiquitin Activating Enzyme (LdE1). The following applies: 30 µM. Format: functional.

The target in experiment [3] is AMP-activated protein kinase, AMPK (Homo sapiens) (UniProt P54646+O43741+P54619+Q9UGJ0+Q9Y478+Q13131+Q9UGI9). As to the kind of experiment: AMP-dependent Kinase enzyme assay. An in vitro enzyme assay that detects ADP turnover that is directly proportional to AMPK activity. This uses naive AMPK that is activated during the assay with MK-8722. Format: functional. The following applies: 30 µM.

Experiment [4] addresses Sialic acid-binding Ig-like lectin 9 (Homo sapiens) (UniProt Q9Y336). As to the kind of experiment: Hs-Siglec9 ALPHAscreen SOP 20170721. The following applies: 10 µM. In general terms: Bead proximity is the source of the signal in Alpha formats.
Another experiment deals with Trypanosoma cruzi. Kind of experiment: Trypanosoma cruzi phosphomannomutase and mannose-1-phosphate guanylyltransferase assay. Format: functional. The following applies: 10 µM.
The target of experiment [5] is T2, Arginase-2, mitochondrial (Homo sapiens) (UniProt P78540).
T2 sequence (whole entry): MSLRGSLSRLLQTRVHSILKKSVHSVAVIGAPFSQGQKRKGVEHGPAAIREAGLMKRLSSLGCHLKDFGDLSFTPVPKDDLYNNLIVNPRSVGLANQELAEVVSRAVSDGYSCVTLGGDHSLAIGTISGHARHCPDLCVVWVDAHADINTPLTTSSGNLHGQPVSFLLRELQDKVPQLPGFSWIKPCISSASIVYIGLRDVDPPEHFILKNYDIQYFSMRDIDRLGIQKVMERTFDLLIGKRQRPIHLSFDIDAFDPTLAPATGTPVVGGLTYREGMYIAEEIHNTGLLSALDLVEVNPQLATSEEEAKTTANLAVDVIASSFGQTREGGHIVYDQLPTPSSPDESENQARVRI
Kind of experiment: in vitro enzyme assay to detect the production of urea directly proportional to the activity of Arginase II. Further: in the data most compounds retested in dose-response had high values. Format: functional. The following applies: 33.3 µM.

Experiment [6] has as its target T3, Proteasome subunit beta (Trypanosoma cruzi) (UniProt O96673).
T3 sequence (whole entry): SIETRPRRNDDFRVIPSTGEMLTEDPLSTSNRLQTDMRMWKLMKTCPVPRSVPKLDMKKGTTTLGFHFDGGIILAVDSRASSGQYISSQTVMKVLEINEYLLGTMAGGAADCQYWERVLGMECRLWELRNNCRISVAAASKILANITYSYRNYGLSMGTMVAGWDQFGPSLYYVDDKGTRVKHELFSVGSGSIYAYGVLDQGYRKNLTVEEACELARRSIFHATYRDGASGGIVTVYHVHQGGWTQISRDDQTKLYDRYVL
As to the kind of experiment: Trypanosoma cruzi proteasome chymotrypsin-like activity (TcProtChymo) assay. Further: in the data most compounds retested in dose-response had high values. Format: functional. The following applies: 9.37 µM.

The species entered for the next experiment is Homo sapiens. As to the kind of experiment: To identify inhibition of the IFN signalling (Jak-Stat) pathway via expression of an eGFP reporter gene under the control of an IFN-stimulated response element (ISRE) containing MxA promoter. Format: functional. The following applies: 30 µM. For orientation: A reporter such as luciferase makes a cellular process visible.

For experiment [7], the target named is T4, Tyrosyl-tRNA synthetase, putative (Trypanosoma cruzi (strain CL Brener)) (UniProt Q4DSP6).
T4 sequence (whole entry): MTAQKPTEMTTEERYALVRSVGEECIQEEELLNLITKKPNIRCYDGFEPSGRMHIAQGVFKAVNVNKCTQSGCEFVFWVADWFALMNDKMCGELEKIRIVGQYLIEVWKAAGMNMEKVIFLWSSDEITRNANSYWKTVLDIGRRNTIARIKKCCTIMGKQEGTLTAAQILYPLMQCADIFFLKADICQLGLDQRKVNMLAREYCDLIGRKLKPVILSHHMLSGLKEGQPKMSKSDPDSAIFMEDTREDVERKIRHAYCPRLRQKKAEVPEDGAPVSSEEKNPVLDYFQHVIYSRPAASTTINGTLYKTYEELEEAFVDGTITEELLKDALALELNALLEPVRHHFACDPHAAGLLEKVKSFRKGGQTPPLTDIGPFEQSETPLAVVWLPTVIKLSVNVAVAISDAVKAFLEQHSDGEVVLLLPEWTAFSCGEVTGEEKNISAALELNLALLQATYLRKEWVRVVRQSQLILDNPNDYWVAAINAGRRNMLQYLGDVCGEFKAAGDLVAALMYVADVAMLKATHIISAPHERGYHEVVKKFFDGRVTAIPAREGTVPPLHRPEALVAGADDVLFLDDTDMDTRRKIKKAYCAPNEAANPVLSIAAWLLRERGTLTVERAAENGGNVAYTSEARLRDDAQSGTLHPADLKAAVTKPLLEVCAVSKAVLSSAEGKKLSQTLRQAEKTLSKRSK
As to the kind of experiment: Trypanosoma cruzi tyrosyl tRNA synthetase (TcYRS) _High Tyrosine SOP. Further: in the data most compounds retested in dose-response had high values. The experiment is classed as functional. The following applies: 30 µM.

Experiment [8] concerns the target T4, Tyrosyl-tRNA synthetase, putative (Trypanosoma cruzi (strain CL Brener)). As to the kind of experiment: Trypanosoma cruzi tyrosyl tRNA synthetase (TcYRS) SOP. The experiment is classed as functional. The following applies: 30 µM.
For experiment [9], the target named is Chromo domain-containing protein 1 (Saccharomyces cerevisiae (strain ATCC 204508 / S288c) (Baker's yeast)) (UniProt P32657). As to the kind of experiment: ScCHD-1 Enzyme Inhibition Assay. Further: in the data most compounds retested in dose-response had high values. The experiment is classed as functional. The following applies: 30 µM.
The test system of the next experiment is N/A. As to the kind of experiment: Trypanosoma cruzi proteasome luciferase counter-screen. Format: functional. The following applies: 9.37 µM.

“And” between values parts separate entries of the source, which are not always exact repeats. Equal values may be shown once. For part of these data: Entries with a potency or affinity are not part of this list.

Protein translocase subunit SecA (Escherichia coli (strain K12)), sequence (P10408 whole entry): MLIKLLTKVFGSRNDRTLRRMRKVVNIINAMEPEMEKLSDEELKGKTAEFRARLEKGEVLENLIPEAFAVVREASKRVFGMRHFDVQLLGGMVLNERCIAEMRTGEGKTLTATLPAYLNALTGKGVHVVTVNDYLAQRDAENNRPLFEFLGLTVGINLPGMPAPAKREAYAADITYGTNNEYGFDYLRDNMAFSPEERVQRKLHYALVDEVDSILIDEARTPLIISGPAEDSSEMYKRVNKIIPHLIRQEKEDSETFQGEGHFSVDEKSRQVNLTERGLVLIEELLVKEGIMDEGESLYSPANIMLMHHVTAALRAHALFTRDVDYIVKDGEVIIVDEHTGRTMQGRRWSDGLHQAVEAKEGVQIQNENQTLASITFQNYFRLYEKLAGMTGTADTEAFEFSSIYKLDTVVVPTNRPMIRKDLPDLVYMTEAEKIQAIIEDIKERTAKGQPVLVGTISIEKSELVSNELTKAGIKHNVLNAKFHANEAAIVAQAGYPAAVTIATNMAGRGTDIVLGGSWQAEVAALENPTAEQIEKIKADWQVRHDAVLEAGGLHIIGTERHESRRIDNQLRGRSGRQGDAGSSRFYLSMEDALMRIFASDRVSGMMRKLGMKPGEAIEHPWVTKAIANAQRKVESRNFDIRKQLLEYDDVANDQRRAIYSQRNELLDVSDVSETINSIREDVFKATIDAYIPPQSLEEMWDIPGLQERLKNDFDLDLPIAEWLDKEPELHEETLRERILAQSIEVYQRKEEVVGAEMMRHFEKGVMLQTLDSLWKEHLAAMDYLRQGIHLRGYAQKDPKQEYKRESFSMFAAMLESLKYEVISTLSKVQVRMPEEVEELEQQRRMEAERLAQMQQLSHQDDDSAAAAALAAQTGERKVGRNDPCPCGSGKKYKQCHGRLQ
Chromo domain-containing protein 1 (Saccharomyces cerevisiae (strain ATCC 204508 / S288c) (Baker's yeast)), sequence (P32657 whole entry, the tested form may be a part): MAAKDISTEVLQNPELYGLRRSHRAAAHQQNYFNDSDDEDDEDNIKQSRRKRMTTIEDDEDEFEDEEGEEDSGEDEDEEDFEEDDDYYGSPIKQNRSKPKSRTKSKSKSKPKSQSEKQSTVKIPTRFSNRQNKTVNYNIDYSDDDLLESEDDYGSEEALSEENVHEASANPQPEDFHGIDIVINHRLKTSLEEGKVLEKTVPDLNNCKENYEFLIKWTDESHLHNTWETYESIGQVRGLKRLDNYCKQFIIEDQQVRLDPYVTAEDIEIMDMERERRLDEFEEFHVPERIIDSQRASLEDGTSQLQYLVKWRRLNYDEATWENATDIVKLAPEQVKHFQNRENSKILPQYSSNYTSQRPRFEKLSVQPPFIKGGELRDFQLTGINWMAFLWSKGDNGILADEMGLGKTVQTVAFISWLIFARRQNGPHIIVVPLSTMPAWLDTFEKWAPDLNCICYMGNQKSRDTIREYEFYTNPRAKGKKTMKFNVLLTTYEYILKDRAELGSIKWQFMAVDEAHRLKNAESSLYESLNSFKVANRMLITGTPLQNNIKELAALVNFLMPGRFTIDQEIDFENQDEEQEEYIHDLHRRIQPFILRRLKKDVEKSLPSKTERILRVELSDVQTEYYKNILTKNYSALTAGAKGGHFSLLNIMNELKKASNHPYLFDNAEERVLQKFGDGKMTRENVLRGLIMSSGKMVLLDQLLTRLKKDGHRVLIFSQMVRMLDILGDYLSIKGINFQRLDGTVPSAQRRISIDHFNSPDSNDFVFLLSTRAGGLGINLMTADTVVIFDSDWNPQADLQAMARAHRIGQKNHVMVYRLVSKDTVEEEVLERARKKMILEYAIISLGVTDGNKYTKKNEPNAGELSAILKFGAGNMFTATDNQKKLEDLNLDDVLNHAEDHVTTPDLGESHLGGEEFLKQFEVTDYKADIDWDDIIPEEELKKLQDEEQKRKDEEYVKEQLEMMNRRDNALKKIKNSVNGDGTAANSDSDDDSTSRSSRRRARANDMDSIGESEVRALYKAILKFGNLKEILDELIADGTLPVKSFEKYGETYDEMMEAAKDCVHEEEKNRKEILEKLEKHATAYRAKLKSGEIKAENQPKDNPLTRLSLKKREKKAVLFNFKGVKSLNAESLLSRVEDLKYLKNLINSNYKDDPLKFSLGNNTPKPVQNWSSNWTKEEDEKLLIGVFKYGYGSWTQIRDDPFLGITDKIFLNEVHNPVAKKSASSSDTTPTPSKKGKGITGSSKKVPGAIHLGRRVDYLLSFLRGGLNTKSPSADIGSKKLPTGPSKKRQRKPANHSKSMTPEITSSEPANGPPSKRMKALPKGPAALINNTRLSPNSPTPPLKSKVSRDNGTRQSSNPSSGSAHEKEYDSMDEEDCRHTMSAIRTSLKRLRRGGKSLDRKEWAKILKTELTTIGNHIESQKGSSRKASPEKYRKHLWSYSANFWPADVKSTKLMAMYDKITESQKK
Sialic acid-binding Ig-like lectin 9 (Homo sapiens), sequence (Q9Y336 whole entry): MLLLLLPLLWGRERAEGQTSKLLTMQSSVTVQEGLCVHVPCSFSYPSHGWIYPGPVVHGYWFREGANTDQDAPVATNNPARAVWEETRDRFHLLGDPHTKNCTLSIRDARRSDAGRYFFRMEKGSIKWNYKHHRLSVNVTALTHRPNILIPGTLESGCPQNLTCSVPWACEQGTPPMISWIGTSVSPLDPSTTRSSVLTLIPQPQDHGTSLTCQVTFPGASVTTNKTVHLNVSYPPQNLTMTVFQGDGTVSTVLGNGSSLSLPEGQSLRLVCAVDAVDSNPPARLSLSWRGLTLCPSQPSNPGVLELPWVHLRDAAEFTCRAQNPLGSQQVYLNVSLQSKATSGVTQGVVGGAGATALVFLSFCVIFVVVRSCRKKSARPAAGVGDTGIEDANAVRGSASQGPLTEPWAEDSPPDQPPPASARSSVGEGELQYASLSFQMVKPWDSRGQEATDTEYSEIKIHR

With `Fc1ccc(CN2CCCC(Cn3cncn3)C2)c2ncccc12` (configuration not stated), the Percent Effect is -5.33% in experiment [1]; 5.2% in [2]; -0.904% in [3]; 8.63% in [4]; 1.67% in the experiment with Trypanosoma cruzi; -1.38% in experiment [5]. Besides, the Percent Effect in experiment [6] is 12.2%; in the experiment listed under Homo sapiens, -1.67%; in experiment [7], 5.38%; in experiment [8] it was 11.1%; in [9] it was 1.09%.

`CCSc1ccc(C(=O)Nc2c(C)nn(C(C)C)c2C)cn1`: the Percent Effect in [1] was -9.54%; in [2], -2.74%; in [3] it was 1.71%; in experiment [4], -2.98%; with Trypanosoma cruzi it was -0.198%; in [5], -1.2%. The Percent Effect in experiment [6] is 4.71%; in the experiment listed under Homo sapiens, 20.2%; in experiment [7], 0%; in [8], 1.24%; in experiment [9], -2.1%.

Consider `Cc1n[nH]c(C2CN(CC(=O)NCCc3ccsc3)CCO2)n1` (configuration not stated), for which the Percent Effect in experiment [1] was -1.63%; in experiment [2], 5.48%; in [3], -9.76%; in [4], 0.305%; with Trypanosoma cruzi, -3.13%; in [5] it was -0.455%. For the same molecule, the Percent Effect in experiment [6] is 20.2%; in the experiment filed under Homo sapiens, 8.08%; in experiment [7], 4.3%; in experiment [8] it was 15%; in experiment [9] it was -13.8%.

`COC(=O)CN1CC(c2nc(Cc3ccccc3)no2)C1`: the Percent Effect in experiment [1] is -5.1%; in experiment [2] it was 13.7%; in [3], -3.81%; in [4], 14.3%; with Trypanosoma cruzi, 2.35%; in experiment [5] it was 2.27%. In addition, the Percent Effect in [6] was 11.9%; in the experiment listed under Homo sapiens, 12.4%; in [7], 8.6%; in experiment [8], 15%; in experiment [9], -6.9%.

Regarding `CC(=O)N1CCNCC1c1cccc(C(=O)N(C)C)c1` (configuration not stated), the Percent Effect in experiment [1] was -0.644%; in experiment [2], -6.76%; in [3] it was 10.3%; in experiment [4] it was -0.354%; in the experiment on Trypanosoma cruzi it was -4.94%; in [5], 4.41%. Besides, the Percent Effect was -3.43% in experiment [6]; 4.59% in the experiment filed under Homo sapiens; 1.07% in experiment [7]; 1.3% in experiment [8]; 0.199% in [9].

Consider `CCn1c(CN2CCCC2)nnc1C1CCN(Cc2ccc(C)o2)CC1`, for which the Percent Effect was -1.86% in experiment [1]; 0% in [2]; 4.03% in [4]; 6.89% in the experiment on Trypanosoma cruzi; 13.6% in experiment [5]; 13.9% in experiment [6]. Further, the Percent Effect in the experiment listed under Homo sapiens is 2.8%; in experiment [7], 6.92%; in experiment [8], 19.5%; in experiment [9], -6.17%.

For the molecule `Cc1ccc(N2CC[C@H]3O[C@@H](C(=O)NCc4ccco4)CC[C@H]32)nn1`, the Percent Effect in [1] is -3.84%; in [2] it was 11.7%; in experiment [4], -7.1%; with Trypanosoma cruzi, 0.487%; in experiment [5], 4.05%; in experiment [6] it was 34.9% and 42.6% and 44.7%. Also, the Percent Effect in the experiment with N/A was 17.7% and 15.6%; in the experiment filed under Homo sapiens it was 2.02%; in experiment [7] it was 12.1%; in experiment [8], 12.8%; in experiment [9] it was -1.01%.

In the case of `CCc1nnc2n1CCN(Cc1csc(-c3ccc(C)o3)n1)C2`, the Percent Effect in experiment [1] is -2.83%; in experiment [2], 10.3%; in experiment [4], -4.26%; in the experiment with Trypanosoma cruzi, 7.42%; in [5], 1.23%; in experiment [6], 36.4% and 37.5% and 36.1%. Also, the Percent Effect is 6.53% and 0.633% with N/A; 4.79% in the experiment listed under Homo sapiens; 8.13% in [7]; 22.9% in [8]; -6.08% in [9].

As for `COc1ccccc1OCCN1CCCC(c2cc(C(N)=O)[nH]n2)C1` (configuration not stated), the Percent Effect in experiment [1] was -3.66%; in [2], 2.67%; in experiment [4], 8.25%; in the experiment with Trypanosoma cruzi it was -3.01%; in experiment [5], 4.43%; in experiment [6], 12%. The Percent Effect in the experiment filed under Homo sapiens is -0.623%; in experiment [7], 2.63%; in experiment [8], 5.13%; in experiment [9] it was -8.44%.

As for `Cc1ccc(C(=O)N2C[C@@H]3OCCN(CCN4CCCC4)[C@@H]3C2)cn1`, the Percent Effect in [1] was -3.52%; in experiment [2], 8.11%; in experiment [3], 0.326%; in experiment [4], -5.24%; in the experiment with Trypanosoma cruzi it was -2.25%; in [5], 2.23%. In addition, the Percent Effect in experiment [6] was 21%; in the experiment listed under Homo sapiens it was -5.79%; in experiment [7] it was 5.41%; in experiment [8] it was 15.4%; in [9] it was -1.17%.

Consider `O=S(=O)(NCC1(O)CCOc2ccccc21)c1ccc(Br)s1` (configuration not stated), for which the Percent Effect in [1] is -7.03%; in experiment [2], 2.74%; in [3], 6.4%; in experiment [4] it was -1.37%; with Trypanosoma cruzi it was -3.72%; in experiment [5], -1.82%. The Percent Effect in [6] was 4.97%; in the experiment listed under Homo sapiens, 21.1%; in experiment [9] it was -2.54%.
